Experimental data taken from PubChem BioAssay (NCI).
Compounds without any hit were thinned out: in the full panel of roughly 79,000, 15% have a hit. Values without a mark were called inactive. Active and inactive are the calls of the source. Cut-off read from the data, not from the text of the source: active = growth inhibition above about 70%; inactive = the rest.

experiment: NCI Yeast Anticancer Drug Screen. Data for the sgs1 mgt1 strain (AID 161);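 note: 0% = growth of cultures given vehicle only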; conditions: S. cerevisiae sgs1 mgt1 strain, at 50.0 µM, hits give high values
Outline: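 Test agents were incubated with a DNA-repair-mutant yeast strain. Growth was then read and compared against vehicle-treated controls.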

Row | Structure (SMILES) | growth inhibition
1 | C[CH2][Sn]([CH2]C)([S]c1nc(O)cc(=O)[nH]1)[S]c1nc(O)cc(=O)[nH]1 | -18.1%
2 | CCCC(=O)[O-].N.N.N.N.N.[Co+3].[O-][Cl+3]([O-])([O-])[O-] | -41%
3 | COc1ccc(C)cc1C(=O)C[n+]1ccc2ccccc2c1 | -25.1%
4 | CC(C)[C@]12O[C@H]1[C@@H]1O[C@]13[C@]1(O[C@H]1C[C@H]1C4=C(C(=O)OC4)[C@@H](O)C[C@@]13C)[C@@H]2O | 6%
5 | COc1cc(C=C2C(=O)NC(=S)NC2=O)cc(OC)c1OC | 3.35%
6 | CCC(C)OC(=O)Nc1cccc(OC(=O)NC)c1 (centres undefined) | -2.1%
7 | COC1=CC=C2[C@@H]3Cc4ccc(OC)c5c4[C@]2(CCN3CCCl)C1O5 (some centres undefined) | 4.75%
8 | CCC(=O)c1ccc(N)cc1 | 2.15%
9 | CC(C)(C)C1=C(Br)C(Br)(C(C)(C)C)OP1(=O)c1ccccc1 (centres undefined) | -22.9%
10 | [C-]#[O+].[C-]#[O+].[C-]#[O+].[C-]#[O+].[Cr].c1ccc([PH+](CC[PH+](c2ccccc2)c2ccccc2)c2ccccc2)cc1 | -0.9%
11 | CCOC(OCC)/C(=C\N(C)C)N=C(C#N)C#N | 5.35%
12 | BrCC[N+]12CC[N+](CCBr)(CC1)C2 (tested in a mixture with another compound) | 81.6% (active)
13 | c1cc2[se][se]c3c4cccc5[se][se]c(c(c1)c23)c54 | -26.8%
14 | CCCC(C)SP(=S)(SC(C)CCC)SC(C)CCC (centres undefined) | -1.9%
15 | CC(C)OP(=O)(NC(=S)c1ccccc1)OC(C)C | 36.4%
16 | ClC1OC(Cl)(Cl)C(Cl)(Cl)OC1(Cl)Cl (centres undefined) | 35%
17 | CC(=O)Nc1nn[nH]n1 | 2.1%
18 | COC(=O)c1ccccc1NC(C)=O | -8.95%
19 | CC1=C(\C=C/C(C)=C/C=C/C(C)=C/C=C/C=C(C)\C=C\C=C(C)/C=C/C2=C(C)CCCC2(C)C)C(C)(C)CCC1 | 27.1%
20 | Nc1ccc(Cl)cc1.Nc1ccc(Cl)cc1.Nc1ccc(Cl)cc1.O=C([O-])C(=O)[O-].O=C([O-])C(=O)[O-].[H+].[Ru+5] | 13.3%

Row | Structure (SMILES) | growth inhibition
21 | N#C[CH2][Sn]([c]1ccccc1)([c]1ccccc1)[c]1ccccc1 | 99% (active)
22 | CCNC(=O)Oc1c(Cl)cc(S(=O)(=O)F)cc1Cl | 32.1%
23 | c1ccc(-c2csc3[nH]c4ccccc4[n+]23)cc1 | 8.35%
24 | Cc1ccc(P(=S)(c2ccccc2)c2ccccc2)c2ccccc12 | -1.5%
25 | C=CC[As+](c1cccc2ccccc12)(c1cccc2ccccc12)c1cccc2ccccc12 | -15.1%
26 | C1C2CC3C1C1CN3C21 (centres undefined) | 5.45%
27 | O=C(O)c1ccc(CI)cc1 | 6%
28 | C/C=C/C(=O)[O-].N.N.N.N.N.[Co+3].[O-][Cl+3]([O-])([O-])[O-] | -7.6%
29 | Cc1nnc(NC2=NCCO2)s1 | -1.6%
30 | Cc1ccc(C(=O)Nc2ccc(CP(=O)(O)O)cc2)cc1NC(=O)c1cccc(NC(=O)Nc2cccc(C(=O)Nc3cc(C(=O)Nc4ccc(CP(=O)(O)O)cc4)ccc3C)c2)c1 | 3.6%
31 | CC(=O)OC(C)(C)/C=C/C(=O)[C@](C)(O)[C@H]1[C@H](O)C[C@@]2(C)[C@@H]3CC=C4[C@@H](C[C@H](O)C(=O)C4(C)C)[C@]3(CO)C(=O)C[C@]12C | 15.3%
32 | O=C(CCCN1CCC2(CC1)C(=O)NCN2c1ccccc1)c1ccccc1 | -0.85%
33 | CN(C1CCCC1)C1CCCC1 | -24.1%
34 | CCOc1ccc(/C=C/c2cc(OC)c(OC)c(OC)c2)cc1 | -23.8%
35 | CCCOP(=O)(OCCC)C(=O)Nc1ccc(Br)cc1 | 6.25%
36 | COC(=O)C1c2cc(OC)c(OC)cc2C(=O)N2CCc3cc4c(cc3C12)OCO4 (centres undefined) | 0.65%
37 | COc1ccc(CC(C)NO)cc1 (centres undefined) | -11.9%
38 | S=P(NCc1cccc(CNP(=S)(N2CC2)N2CC2)c1)(N1CC1)N1CC1 | 16.2%
39 | CNP(=S)(Oc1cc(Cl)c(Cl)cc1Cl)N1CCN(c2ccc(Cl)cc2)CC1 (centres undefined) | 4.35%
